PTHR1 ag – PTHR1 (human) receptor agonism; Q03431; HEK293 GP2 PTHR1 cells, GloSensor cAMP luminescence, 1 h; Potency, µM (titrated, usually from 115 µM), inactives show at the highest dose activation, usual class: activators; 0.075% of 410,000 active; note: nearly all actives have a fitted effect of over 55% in size
Target sequence (Q03431 whole entry, looked up): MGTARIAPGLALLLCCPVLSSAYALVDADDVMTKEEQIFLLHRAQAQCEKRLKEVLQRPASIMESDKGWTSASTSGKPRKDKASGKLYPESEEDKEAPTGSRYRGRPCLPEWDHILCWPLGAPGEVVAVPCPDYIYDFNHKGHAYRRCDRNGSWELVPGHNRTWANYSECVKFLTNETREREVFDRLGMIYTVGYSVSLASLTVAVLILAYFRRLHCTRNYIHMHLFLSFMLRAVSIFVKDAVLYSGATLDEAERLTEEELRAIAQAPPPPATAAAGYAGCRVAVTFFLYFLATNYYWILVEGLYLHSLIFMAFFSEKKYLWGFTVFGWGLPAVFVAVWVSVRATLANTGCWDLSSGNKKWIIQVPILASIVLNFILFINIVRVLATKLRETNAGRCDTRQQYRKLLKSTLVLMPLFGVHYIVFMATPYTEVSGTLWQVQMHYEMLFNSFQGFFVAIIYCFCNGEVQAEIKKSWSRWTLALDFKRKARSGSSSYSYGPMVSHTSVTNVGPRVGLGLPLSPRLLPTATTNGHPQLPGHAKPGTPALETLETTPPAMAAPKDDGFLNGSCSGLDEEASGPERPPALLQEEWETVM
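HEK-293-derived GP2 cells expressing PTHR1 and a GloSensor cAMP reporter, 3,000/well, plated overnight, given luciferin plus IBMX (each 0.5 mM as added) for 1 h at 37 °C, then compound for 1 h at 37 °C. Luminescence was read after 15 min at room temperature.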
GLP1R cytotox – cytotoxic in the GLP-1 receptor inverse agonist counter-screen; Potency, µM (top dose mostly 38.3 µM), for inactives: top-dose activity change, negative = inhibition, actives largely listed as inhibitors; HEK293 cAMP-luciferase reporter cells, luminescence, 24 h; 0.13% of 410,000 active;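 note: loss of luciferase light is scored as toxicity; % is set by controls: 0 for no effect and ±100 for the full control effect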
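1536-well qHTS counterscreen of the MLSMR; 200 cells/uL, 12 h pre-incubation, 23 nL cpd, 24 h at 37 deg C 5% CO2, luciferase detection reagent, 12 min RT, luminescence. Inhibition = undesired.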
GLP-1R agonist – GLP-1 receptor (human) agonism. AID 624172. Potency, µM (top dose mostly 45.6 µM), without a hit: at the top dose activation, usual class: activators. 0.007% of 380,000 active. HEK293 GLP-1R CRE-luciferase, luminescence, 4-6 h; cells express a hypersensitive GLP-1R form. P43220; note: % of control where 0% means no effect
GLP1R inv ag – acts as inverse agonist at human GLP-1 receptor; P43220; HEK293 GLP-1R CRE-luciferase, luminescence, 24 h; GLP-1R form is constitutively active; Potency, µM (titrated, usually from 38.3 µM), without a hit: top-dose activity change, negative = inhibition, hits mostly inhibitors; 1.6% of 410,000 active; AID 624417; note: % is set by controls: 0 for no effect and ±100 for the full control effect; nearly all actives have a fitted effect of over 55% in size
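Assay principle: reduced luminescence from a cAMP-responsive reporter in HEK293 cells co-expressing a constitutively active GLP-1R. Conditions: 24 hr compound incubation, 37 deg C, 5% CO2.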
Starred values were filed as active, the others as inactive; i = inactive; ? = inconclusive; . = not tested or not shown; [ ] = dose if it differs, or a comment. Compounds with a hit are over-represented: about 1.7% of the library has one in this group of screens. Calls come from the whole dose curve; as a rule, active = well fitted curve in the direction sought with a large enough effect; inconclusive = small, poorly fitted or top-dose-only effect, or another doubt; inactive = no such curve, though single readings can be large; an effect the other way counts as inactive or inconclusive. Potency is the fitted concentration of half-maximal effect.

SMILES	PTHR1 ag	GLP1R cytotox	GLP-1R agonist	GLP1R inv ag
N#CCCn1cc(/C=C2\NC(=S)N(c3ccccc3)C2=O)c(-c2ccc(-c3ccccc3)cc2)n1	-1.1%	1.0%	0.5%	7.94µM*
Cc1ccc(C)c(Nc2cc(C)nc3ccccc23)c1	i	?	-6.5%	7.08µM*
N#CC1(NC(=O)COC(=O)C23CC4CC(CC(O)(C4)C2)C3)CCCCC1	-23.2%	2.2%	-7.4%	18.4%
O=C1Oc2ccccc2C(=O)C1C(CC(O)c1ccc(-c2ccc(Br)cc2)cc1)c1ccccc1 (configuration not stated)	.	.	-3.8%	.
CC1=C(C(=O)OCc2ccccc2)C(c2cccs2)N2C(=O)CCSC2=N1 (configuration not stated)	-73.6%	-4.7%	17.2%	11.2µM*
CC(=O)c1cccc(OCc2cc(C(=O)N3CCC(N4CCCCC4)CC3)no2)c1	-2.8%	-1.0%	10.4%	0.3%
Cc1ccc(C2=CC(c3ccc(Cl)cc3)n3nc(-c4ccc(C)cc4)nc3N2)cc1 (configuration not stated)	i	35.3%	.	2.24µM*
C=CCc1cc(Cl)ccc1OCCNCCN1CCOCC1	i	12.8%	-1.8%	10µM*
COC(=O)c1c(NC(=O)Cc2cccs2)sc2c1CCC(C)C2 (configuration not stated)	i	-3.8%	2.4%	18.9%
CCOC(=O)[C@]12CCC=C1N(Cc1ccc(Cl)cc1Cl)C(=O)[C@H](CC(=O)NCc1cccc(C(F)(F)F)c1)C2	-22.8%	-3.5%	-0.7%	11.2µM*
O=C(NNc1ccc([N+](=O)[O-])cc1)c1ccccc1Cl	-20.4%	0.8%	-3.0%	1.78µM*
CCCCC(=O)Oc1ccccc1C1SCc2cc(C)c(C)cc2CS1	-44.0%	4.7%	-4.4%	-32.5%
CCOc1ccc(/C=C2/SC(=S)N(n3c(C)ccc3C)C2=O)cc1	-77.9%	-25.7%	-12.9%	7.08µM*
CC(C)(Cc1ccc(O)cc1)NC(=O)SCc1ccccc1	i	3.0%	12.8%	12.6µM*
Cc1cc(C)n(CC(O)Cn2c3ccccc3c3ccccc32)n1 (configuration not stated)	-16.5%[57.5 µM]	0.5%	3.8%	10µM*
COC(=O)c1sccc1S(=O)(=O)N(CC(=O)Nc1cc(F)ccc1F)c1ccc(C)c(C)c1	i	0.9%	.	?
Cn1c(SCc2ccc(F)cc2)nc2ccc(C(=O)NCc3ccccc3)cc21	-87.8%	10.0%	.	-25.1%
CCOCCCNC(=O)C(=O)Nc1c2c(nn1-c1ccc(OC)cc1)CSC2	i	-1.1%	.	17.7%
Cc1cccc(NC(=O)c2cc([N+](=O)[O-])ccc2Cl)c1O	i	-5.0%	0.4%	?
CC1(C)SC2[C@@H](N=CN3CCCCCC3)C(=O)N2[C@H]1C(=O)O (some centres not stated)	.	.	-6.5%	.
CCNNC(=O)C(O)(c1cccc(C)c1)c1cccc(C)c1	-17.6%	-4.2%	-13.4%	18.2%
O=C1O[C@H]2[C@@H](OC(O)[C@@H]2O)[C@H]1O (some centres not stated)	.	.	-4.0%	.
CCN(CC)CCCNc1nc2ccccc2c2[nH]c3ccc(OC)cc3c12	-12.5%	?	-13.3%	?
Cc1ccc(CN(Cc2ccco2)C(=O)c2cccc(C)c2)cc1	i	0.7%	.	11.2µM*
Cc1ccccc1-c1nc(C(=O)NCC2CCCO2)cc2c1[nH]c1ccccc12 (configuration not stated)	-53.4%	-18.7%	?	10µM*
SMILES	PTHR1 ag	GLP1R cytotox	GLP-1R agonist	GLP1R inv ag
COc1cccc(-n2cc(CN(C)Cc3nc(Cc4cccc(F)c4)no3)cn2)c1	-21.8%	-6.2%	-0.2%	10µM*
Cc1ccc(S[C@@H](CCN2CC[C@H](C(C)(C)C)CCC2=O)c2ccccc2)cc1	-58.8%	3.8%	-4.3%	10µM*
Cc1ccc(S(=O)(=O)c2nnn3c2nc(N2CCOCC2)c2sccc23)cc1C	-17.8%	-10.1%	.	56.2%
CO/N=C(/C(=O)N[C@@H]1C(=O)N2C(C(=O)OC(C)OC(C)=O)=C(COC(N)=O)CS[C@H]12)c1ccco1 (some centres not stated)	.	.	5.5%	.
O=C(N/N=C/c1ccco1)C1CC1(c1ccccc1)c1ccccc1 (configuration not stated)	-40.9%	-3.4%	-18.9%	10µM*
CCN(c1ccccc1)S(=O)(=O)c1cc(C(=O)NCC(c2ccco2)N2CCCCC2)ccc1C (configuration not stated)	-19.3%	?	-19.6%	8.91µM*
COc1ccc(OC)c(-c2nc(C(=O)NC3CCN(Cc4ccccc4)CC3)cc3c2[nH]c2ccccc23)c1	-26.7%	-3.5%	10.9%	10µM*
Cc1cccc(NCc2ccc(O)c3ncccc23)c1C	-8.8%	?	-0.6%	-28.5%
CC(NC(=O)COC(=O)CCNC(=O)c1ccco1)C12CC3CC(CC(C3)C1)C2 (configuration not stated)	5.1%[57.5 µM]	-5.1%	22.3%	52.2%
Cc1ccc(NNC(=O)C(O)(c2cccc(C(F)(F)F)c2)c2cccc(C(F)(F)F)c2)cc1	-33.6%	?	-28.7%	3.16µM*
CCCNC(=O)c1c(CSc2ccc(Cl)cc2)noc1C(=O)NCc1ccccc1	-22.7%	5.3%	1.7%	5.01µM*
COc1ccc2[nH]c(-c3ccc(C)cc3)cc(=O)c2c1	-53.9%	0.0%	-4.2%	3.16µM*
Cc1cccc(Nc2cc(C)nc3ccccc23)c1	-3.0%	-28.4%	10.1%	-10.8%
COc1ccc(CC(=O)Nc2ccc(S(=O)(=O)N(C)C3CCN(C)CC3)cc2)cc1	0.4%	-4.9%	5.3%	-14.2%
O=C(NCc1nc(-c2ccc(C(F)(F)F)cc2)no1)Nc1ccc(OC(F)(F)F)cc1	-21.1%	?	0.1%	2.82µM*
CCc1ccc(NC(=O)C(C)Oc2nnc(-c3cccs3)c(-c3cccs3)n2)cc1 (configuration not stated)	-3.5%[57.5 µM]	-17.6%	-0.5%	10µM*
COc1ccc(C2NC(c3ccc(OC)cc3)C(c3ccccc3)C(=O)C2c2ccccc2)cc1 (configuration not stated)	-7.8%	23.1%	0.3%	5.62µM*
Clc1ccc(CCNC(c2nnc(-c3ccccc3)o2)c2ccccc2Cl)cc1 (configuration not stated)	-70.5%	0.9%	.	?
COc1ccc2c(c1OC)C(=O)OC2N1C(=O)CC[C@H]1C(=O)Nc1ccc2c(c1)OCO2 (some centres not stated)	i	-0.3%	1.4%	6.4%
Cc1ccc(C(=O)Nc2ccc(Cl)cn2)cc1	-14.9%[57.5 µM]	-21.3%	-6.8%	?
CCN(CCNC(=O)C1CCN(Cc2nc(-c3ccc(Cl)cc3)oc2C)CC1)c1ccccc1	-3.4%	?	-4.9%	2.51µM*
C/C=C/c1ccc(OCCCCN2CC(C)CC(C)C2)c(OC)c1 (configuration not stated)	-8.8%	?	-0.6%	11.2µM*
COC(=O)Cc1ccc(NC(=O)c2ccc(C(C)(C)C)cc2)cc1	-14.7%[57.5 µM]	?	-1.2%	4.47µM*
